Among the data in PubChem BioAssay (EPA / NIEHS) are outcome and AC50 values, retold here.

By AC50 is commonly meant the concentration at which the activity in the assay is half-maximal.

Active and inactive are the calls of the source. How the source made its calls: active means hit-call score of the fitted dose curve at least 0.9, where 1 is the maximum; inactive means score below 0.9.

The nature of the assay: ATG_RORE_CIS: Attagene CIS-FACTORIAL HepG2 Assay for human RAR-related Orphan Receptor Element (RORE) (AID 2282959). Conditions: HepG2 Attagene cis-factorial RORE reporter, mRNA; actives raise or lower the signal. In short, it runs like this:
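Transient MRTU transfection of human HepG2 liver cells (FuGene 6); 24 h compound exposure; TriZol RNA, oligo(dT) RT, PCR, FAM labeling, HpaI cut, CE fragment analysis. DMSO = negative control/baseline.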
As for `Cn1c(-c2ccccc2)cc(-c2ccccc2)[n+]1C`, the compound was called inactive.
In the case of `CC(C)C1(C)N=C(c2ncccc2C(=O)O)NC1=O` (stereo unspecified), the outcome was inactive.
Turning to `COc1ccc(-c2ccccc2)cc1NNC(=O)OC(C)C`, the compound was classed as inactive.
In the case of `CC(C)=CC1C(C(=O)OCc2coc(Cc3ccccc3)c2)C1(C)C` (stereo unspecified), the compound was classed as inactive.
Same read-out and setting: to `CCSC(=O)N1CCCCCC1` belongs “inactive”.
On to `CCOP(=O)(OCC)Oc1nc(Cl)c(Cl)cc1Cl`, for which the compound was classed as inactive.
`COC(=O)N(C(=O)N1CO[C@@]2(C(=O)OC)Cc3cc(Cl)ccc3C2=N1)c1ccc(OC(F)(F)F)cc1`: the AC50 is 13.2 µM (active).
Take `Cc1nc(N(C)C)nc(OC(=O)N(C)C)c1C`: the compound was called inactive.
`CC(C)N1C(=O)c2ccccc2NS1(=O)=O`: the result was inactive.
The same measure, in the same setting: for `Nc1c(Cl)c(Cl)nc(C(=O)O)c1Cl` the value was “inactive”; for `CC1(C)C(C=C(Cl)Cl)C1C(=O)OC(C#N)c1cccc(Oc2ccccc2)c1` (stereo unspecified), “inactive”; for `COC(=O)NS(=O)(=O)c1ccc(N)cc1`, “inactive”.
The same measure, in the same setting: to `Cc1cc(C)nc(Nc2ccccc2)n1` belongs “inactive”; to `CNC(=O)Oc1cccc2ccccc12`, “inactive”.
The same measure, in the same setting: to `O=C(O)c1c(Cl)ccc2cc(Cl)cnc12` belongs “inactive”; to `Cc1cnc(C2=NC(C)(C(C)C)C(=O)N2)c(C(=O)O)c1` (stereo unspecified), “inactive”.
Consider `COP(=O)(OC)O/C(C)=C/C(=O)N(C)C`, for which the compound was classed as inactive.
With `CCC(C)n1c(=O)[nH]c(C)c(Br)c1=O` (stereo unspecified), the outcome was inactive.
Consider `Cc1c(COC(=O)[C@@H]2[C@H](/C=C(\Cl)C(F)(F)F)C2(C)C)cccc1-c1ccccc1`, for which the call was inactive.
The same measure, in the same setting: to `Clc1cccc(C(Cl)(Cl)Cl)n1` belongs “inactive”; to `N#Cc1c[nH]cc1-c1cccc2c1OC(F)(F)O2`, “inactive”; to `CCNP(=S)(OC)O/C(C)=C/C(=O)OC(C)C` (stereo unspecified), “inactive”.
For `CCCN(CC)CC1COC2(CCC(C(C)(C)C)CC2)O1` (stereo unspecified), the AC50 was 18.1 µM (active).
With `Cc1ccc(N=CN(C)C=Nc2ccc(C)cc2C)c(C)c1`, the compound was called inactive.
Regarding `COCC(C)N(C(=O)CCl)c1c(C)csc1C` (stereo unspecified), the compound was classed as inactive.
Consider `CN/C(=N\[N+](=O)[O-])NCc1cnc(Cl)s1`, for which the compound was classed as inactive.
As for `O=P(O)(O)CCCl`, the result was inactive.
Take `CCOC(=O)C(C)OC(=O)c1cc(Oc2ccc(C(F)(F)F)cc2Cl)ccc1[N+](=O)[O-]` (stereo unspecified): the AC50 is 50 µM (active).
For `CCOP(=S)(OCC)Oc1nc(Cl)n(C(C)C)n1`, the outcome was inactive.
The same measure, in the same setting: for `Nc1c(Cl)c(F)nc(OCC(=O)O)c1Cl` the value was “inactive”; for `N#CN=C1SCCN1Cc1ccc(Cl)nc1`, “inactive”.
